Data: PubChem BioAssay (Tox21)
Records with an inconclusive call do not appear. The source made the active and inactive calls. Unless noted, calls come from the whole dose curve; as a rule, active = well fitted curve in the direction sought with a large enough effect in the repeat runs; inconclusive = weak or mixed curves; inactive = no such curve, though single readings can be large; an effect the other way counts as inactive or inconclusive.

What was measured:
[1] = qHTS assay to identify small molecule antagonists of the retinoid acid receptor (RAR) signaling pathway - cell viability counter screen (AID 1159551); note: nearly all actives have a fitted effect of over 35% in size
Summary of the method: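 Viability of C3RL4 cells is quantified from ATP by luminescence after 6 h treatment at 37 C with compounds and 1 uM retinol.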

[2] = qHTS assay to identify small molecule agonists of the retinoic acid receptor (RAR) signaling pathway (AID 1159553)
Summary of the method: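 Compounds dissolved in DMSO were pinned onto C3RL4 cells seeded the previous day, and plates were held 6 hr at 37 C. RARE-driven luciferase output was then read by luminescence.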

[3] = qHTS assay to identify small molecule antagonists of the estrogen related receptor (ERR) signaling pathway from Tox21 library - cell viability counter screen (AID 1224834); note: nearly all actives have a fitted effect of over 30% in size; note: potency is the fitted concentration of half-maximal effect
Summary of the method: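 In this quantitative HTS format, ERR cells receive compounds in DMSO and are incubated for 17.5 h at 37 C. Live-cell protease activity is then detected with CellTiter-Fluor.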

[4] = biological target: Luciferin 4-monooxygenase (Photinus pyralis) (UniProt P08659); assay: qHTS assay to identify small molecule inhibitors of firefly luciferase (AID 1224835); note: series mostly up to about 120 µM; nearly all actives have a fitted effect of over 25% in size
Summary of the method: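 Quantitative HTS format; KM concentrations of both substrates. Purified P. pyralis FLuc activity quantified from luminescence images.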

[5] = qHTS assay to identify small molecule agonists of the constitutive androstane receptor (CAR) signaling pathway - cell viability counter screen (AID 1224836); note: series mostly up to about 92 µM; nearly all actives have a fitted effect of over 45% in size
Summary of the method: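 Counter screen multiplexed with the CAR reporter readout: HepG2 cells co-transfected with hCAR and the CYP2B6-2.2kb construct receive a 15-concentration compound series and 0.75 uM PK11195 (final), then CellTiter-Fluor fluorescence is read after 23 h.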

[6] = qHTS assay to identify small molecule antagonists of the constitutive androstane receptor (CAR) signaling pathway - cell viability counter screen (AID 1224837); note: series mostly up to about 92 µM; nearly all actives have a fitted effect of over 45% in size
Summary of the method: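 In quantitative HTS format, compounds at 15 concentrations were applied to HepG2 cells double-transfected with hCAR and CYP2B6-2.2kb under 50 nM CITCO stimulation; live-cell protease activity was read after 23 hr via CellTiter-Fluor.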

[7] = biological target: Nuclear receptor subfamily 1 group I member 3 (Homo sapiens) (UniProt Q14994); assay: qHTS assay to identify small molecule antagonists of the constitutive androstane receptor (CAR) signaling pathway (AID 1224838); note: nearly all actives have a fitted effect of over 40% in size
Summary of the method: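 CITCO-stimulated (50 nM final) HepG2 cells stably transfected with hCAR and CYP2B6-2.2kb luciferase were exposed to compounds at 15 concentrations for 24 h at 37 C/5% CO2. A luciferase reagent was added and luminescence recorded after 30 min.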

[8] = biological target: Nuclear receptor subfamily 1 group I member 3 (Homo sapiens) (UniProt Q14994); assay: qHTS assay to identify small molecule agonists of the constitutive androstane receptor (CAR) signaling pathway (AID 1224839); note: series mostly up to about 92 µM; nearly all actives have a fitted effect of over 15% in size
Summary of the method: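 A 15-concentration quantitative screen uses HepG2 cells co-transfected stably with human CAR and CYP2B6-2.2kb reporter. Treatment lasts 24 h with 0.75 uM PK11195 final present; ONE-Glo luminescence is the signal.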

[9] = qHTS assay to identify small molecule antagonists of the estrogen related receptor signaling pathway with the pleiotropic PPARgamma coactivator (PGC) from Tox21 10K library - cell viability counter screen (AID 1224840; active = well fitted cell-killing curve with a large enough effect in the repeat runs, not every such curve was filed as active; note: nearly all actives have a fitted effect of over 40% in size)
Summary of the method: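 Viability counter screen, PGC/ERR cells: 17.5 h compound exposure at 37 C, CellTiter-Fluor fluorescence endpoint.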

[10] = qHTS assay to identify small molecule antagonists of the estrogen related receptor signaling pathway with the pleiotropic PPARgamma coactivator (PGC) from Tox21 10K library (AID 1224841; call rule not given here; note: actives are mostly falling curves and most rising ones were filed inactive; nearly all actives have a fitted effect of over 50% in size; note: potency is the fitted concentration of half-maximal effect)
Summary of the method: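 In the PGC/ERR line, DMSO solutions of test chemicals are pin-delivered to 2,000 cells/well six hours after dispensing. Following eighteen hours' incubation, One-Glo reagent is added and luminescence recorded.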

[11] = qHTS assay to identify small molecule agonists of the estrogen related receptor signaling pathway with the pleiotropic PPARgamma coactivator (PGC) from Tox21 10K library (AID 1224842); note: nearly all actives have a fitted effect of over 15% in size
Summary of the method: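 PGC/ERR reporter cells (NTP line) were seeded 2,000 per well, rested 6 h at 37 C/5% CO2, then pin-dosed with compounds in DMSO for 18 h at 37 C; luciferase read by One-Glo luminescence after 30 min at room temperature.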

[12] = qHTS assay to identify small molecule agonists of the RXR signaling pathway - cell viability counter screen (AID 1159529); note: series mostly up to about 77 µM; nearly all actives have a fitted effect of over 50% in size
Summary of the method: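 Cell viability is measured by CellTiter-Glo luminescence, 30 min at room temperature, in wells already read for beta-lactamase. Engineered HEK 293T cells (RXR-alpha-UAS-bla) are dosed 16 hr at 37 C. Tetraoctyl ammonium bromide serves as positive control.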

[13] = qHTS assay to identify small molecule antagonists of the retinoic acid receptor (RAR) signaling pathway (AID 1159552; note: nearly all actives have a fitted effect of over 50% in size)
Summary of the method: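 Quantitative HTS in C3RL4 RARE-luciferase reporter cells. Compounds were added with 1 uM (final) retinol; luminescence was read after 6 hr.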

[14] = qHTS assay to identify small molecule antagonists of the estrogen related receptor (ERR) signaling pathway - cell viability counter screen (AID 1224818); note: series mostly up to about 46 µM
Summary of the method: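 Cytotoxicity check run alongside the ERR antagonist screen: cells exposed to test compounds 17.5 h at 37 C, viability taken as CellTiter-Fluor fluorescence intensity.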

[15] = qHTS assay to identify small molecule antagonists of the estrogen related receptor (ERR) signaling pathway (AID 1224819;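 note: luminescence from an ERR-driven luciferase reporter measured with One-Glo reagent; series mostly up to about 46 µM; nearly all actives have a fitted effect of over 50% in size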)
Summary of the method: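 ERR reporter cells were plated at 2,000 cells/well and left 6 h at 37 C/5% CO2 before pin-tool transfer of compounds in DMSO. After 18 h at 37 C, One-Glo was added and luminescence was read 30 min later at room temperature.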

[16] = qHTS assay to identify small molecule agonists of the estrogen related receptor (ERR) signaling pathway (AID 1224820)
Summary of the method: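 Luminescence readout (One-Glo, 30 min RT) from NTP-supplied ERR cell line exposed to compounds for 18 h at 37 C. Cells seeded 2,000 per well and pre-incubated 6 h before pin-tool compound transfer.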

[17] = test system: estrogen-related receptor alpha (ERRalpha) with PGC-1alpha coactivator, human; assay: qHTS assay to identify small molecule antagonists of the estrogen related receptor signaling pathway with the pleiotropic PPARgamma coactivator (PGC) (AID 1224821; calls by dose curve)
Summary of the method: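 PGC/ERR reporter cells; 6 h pre-incubation 37 C/5% CO2; pin-tool compound in DMSO, 18 h 37 C; One-Glo added, 30 min RT; luminescence read. qHTS antagonist mode.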

[18] = qHTS assay to identify small molecule antagonists of the estrogen related receptor signaling pathway with the pleiotropic PPARgamma coactivator (PGC) cell viability counter screen (AID 1224822; note: series mostly up to about 46 µM)
Summary of the method: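 Viable cell signal (CellTiter-Fluor, 30 min, 37 C/5% CO2) was measured in PGC/ERR cells after a 17.5 h compound incubation.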

[19] = qHTS assay to identify small molecule agonists of the estrogen related receptor signaling pathway with the pleiotropic PPARgamma coactivator (PGC) (AID 1224823)
Summary of the method: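 Luminescence readout (One-Glo, 30 min RT) from PGC/ERR cell line treated 18 h at 37 C with pin-tool-delivered DMSO compound solutions; cells plated 6 h before dosing. Quantitative HTS format.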

Measured: Potency

Nuclear receptor subfamily 1 group I member 3 (Homo sapiens), sequence (Q14994 whole entry, looked up): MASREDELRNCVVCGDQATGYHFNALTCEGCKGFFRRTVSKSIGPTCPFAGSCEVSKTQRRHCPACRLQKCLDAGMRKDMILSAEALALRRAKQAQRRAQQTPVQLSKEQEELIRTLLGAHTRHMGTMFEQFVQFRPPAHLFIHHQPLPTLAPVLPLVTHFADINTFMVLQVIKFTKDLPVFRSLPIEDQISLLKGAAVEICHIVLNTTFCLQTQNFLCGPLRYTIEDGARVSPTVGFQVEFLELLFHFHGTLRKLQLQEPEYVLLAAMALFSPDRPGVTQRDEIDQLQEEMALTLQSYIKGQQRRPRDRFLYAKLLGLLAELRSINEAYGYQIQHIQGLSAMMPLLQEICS
Luciferin 4-monooxygenase (Photinus pyralis), sequence (P08659 whole entry, looked up): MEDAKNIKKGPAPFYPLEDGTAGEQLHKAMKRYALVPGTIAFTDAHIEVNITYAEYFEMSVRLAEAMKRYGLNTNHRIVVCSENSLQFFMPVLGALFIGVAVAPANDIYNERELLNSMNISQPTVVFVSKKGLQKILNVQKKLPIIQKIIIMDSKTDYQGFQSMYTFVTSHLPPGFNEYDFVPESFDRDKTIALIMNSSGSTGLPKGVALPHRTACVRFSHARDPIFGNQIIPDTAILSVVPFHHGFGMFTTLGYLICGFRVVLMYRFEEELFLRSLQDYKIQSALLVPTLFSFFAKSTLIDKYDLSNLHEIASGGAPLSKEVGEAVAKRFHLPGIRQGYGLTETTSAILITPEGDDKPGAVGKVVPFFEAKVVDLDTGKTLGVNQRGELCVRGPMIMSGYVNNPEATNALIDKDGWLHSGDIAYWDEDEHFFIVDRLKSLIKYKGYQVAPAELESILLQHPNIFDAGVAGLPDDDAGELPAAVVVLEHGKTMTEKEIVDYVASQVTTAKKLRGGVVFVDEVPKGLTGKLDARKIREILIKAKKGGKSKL

CCC(=O)c1ccc2c(c1)N(CCCN(C)C)c1ccccc1S2
inactive: [1] | [2] | [4] | [5] | [6] | [7] | [8]
active: [3] 26.6 µM

CCCCCCCCCC#N
inactive: [1] | [3] | [4] | [5] | [6] | [8] | [9] | [10] | [11]

CCc1cc2cc(OC)c(OC)cc2c(Cc2ccccc2)n1
inactive: [12] | [2] | [4] | [5] | [7] | [9] | [10] | [11]

Cc1ccccc1C(=O)Nc1ccc(C(=O)N2CCCC(O)c3cc(Cl)ccc32)c(C)c1 (stereo not drawn)
inactive: [12] | [1] | [2] | [5] | [6] | [7] | [8] | [10] | [11]

CCCCOc1cc(C(=O)NCCN(CC)CC)c2ccccc2n1
inactive: [1] | [13] | [2] | [4] | [9]

CC(C)C1=CC2=CC[C@@H]3[C@](C)(CCC[C@@]3(C)C(=O)O)[C@H]2CC1
inactive: [1] | [13] | [2] | [5] | [7] | [8] | [9] | [11]

Cc1nc(N)nc(N)c1-c1ccc(Cl)c(Cl)c1
inactive: [1] | [13] | [2] | [4] | [5] | [11]
active: [10] 0.841 µM

Cc1ccc([N+](=O)[O-])c(N)c1
inactive: [12] | [1] | [5] | [6] | [9] | [10] | [11]

NS(=O)(=O)c1cc(-c2nn[nH]n2)c(NCc2cccs2)cc1Cl
inactive: [12] | [1] | [2] | [4] | [9]

CCN(CC)CCOc1ccc(Cc2ccccc2)cc1
inactive: [12] | [1] | [3] | [4] | [5] | [6] | [8] | [9]

CCCOc1ccc2c(c1)CC[C@@H]1[C@@H]2CC[C@]2(C)C(OC)CC[C@@H]12 (stereo partly drawn)
not listed: [7] | [12] | [14] | [15] | [16] | [17] | [18] | [19]
inactive: all other assays above

CN1CCN(C2=Nc3ccccc3Oc3ccc(Cl)cc32)CC1
not listed: [3] | [5] | [8] | [10] | [12]
inactive: all other assays above

Cc1c(-c2ccccc2)oc2c(C(=O)OCCN3CCCCC3)cccc2c1=O
inactive: [12] | [1] | [3] | [4] | [5] | [8] | [9]

CC1=NN(c2cc(Cl)c(S(=O)(=O)O)cc2Cl)C(=O)C1N=Nc1ccc(S(=O)(=O)O)cc1 (stereo not drawn)
inactive: [12] | [1] | [4]

CCC(=O)O[C@]1(C(=O)SCF)[C@H](C)C[C@H]2[C@@H]3C[C@H](F)C4=CC(=O)C=C[C@]4(C)[C@@]3(F)[C@@H](O)C[C@@]21C
inactive: [12] | [1] | [2] | [3] | [4] | [6] | [7] | [9] | [10]
